In PubChem BioAssay AID624330 (Southern Research Specialized Biocontainment Screening …, 2012):
Hit rate of the full screen: of about 340,000 compounds, about 2,100 (0.62%) were called active.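 The calls were made as follows: active = first-screen hits whose inhibition reached a set limit at any dose in the follow-up dose series; inconclusive = inhibition above the set first-screen limit but never retested; inactive = the rest.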 Only a sample is shown. Potency and affinity values are given separately.

What follows are compounds tested against Rac GTPase-activating protein 1 (Homo sapiens) (UniProt Q9H0H5) (assay: MgcRacGAP GTPase-activating activity inhibitors, confirmation, biochemical, ADP Hunter fluorescence, primary and confirmatory (AID 624330;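 also: fluorescence reports GDP produced by GAP-driven GTP hydrolysis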)). Details: MgcRacGAP-stimulated Rac1 GTP hydrolysis, at 30 µM, stronger effect = higher value, GST-tagged Rac1 F28L mutant substrate.
Rac GTPase-activating protein 1 (Homo sapiens), sequence (Q9H0H5 whole entry, looked up): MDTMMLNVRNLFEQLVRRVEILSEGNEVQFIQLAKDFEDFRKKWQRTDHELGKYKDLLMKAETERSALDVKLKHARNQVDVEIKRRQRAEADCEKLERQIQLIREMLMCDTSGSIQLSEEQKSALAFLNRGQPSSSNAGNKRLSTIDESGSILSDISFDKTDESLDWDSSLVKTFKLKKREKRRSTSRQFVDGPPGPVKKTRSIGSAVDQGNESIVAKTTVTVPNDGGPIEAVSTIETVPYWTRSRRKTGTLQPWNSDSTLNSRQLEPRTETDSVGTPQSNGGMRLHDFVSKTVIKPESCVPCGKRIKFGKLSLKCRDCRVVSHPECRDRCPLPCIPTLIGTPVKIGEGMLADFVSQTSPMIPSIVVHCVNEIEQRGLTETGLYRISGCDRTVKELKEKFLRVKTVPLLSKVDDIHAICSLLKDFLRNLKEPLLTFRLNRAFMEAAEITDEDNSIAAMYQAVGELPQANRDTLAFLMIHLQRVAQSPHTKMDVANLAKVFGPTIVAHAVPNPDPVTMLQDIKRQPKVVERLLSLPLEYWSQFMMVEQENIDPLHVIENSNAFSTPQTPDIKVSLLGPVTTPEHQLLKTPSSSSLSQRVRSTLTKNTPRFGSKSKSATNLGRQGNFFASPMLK

inhibition, inactive:
CCOC(=O)C1CCN(C(=O)c2cccc(Cl)c2)CC1 6.23%, O=C(c1cccnc1)N1CCN(C(=O)c2cccc(Cl)c2)CC1 -2.27%, CC(C)CC(CO)N1CCN(C(=O)c2cccc(Cl)c2)CCC1=O (stereo not drawn) 2.07%, CN1CCCN(C(=O)c2cccc(Cl)c2)CC1 3.23%, COc1ccc(N2C(=O)CC(N3CCN(c4ccc(S(C)(=O)=O)cc4)CC3)C2=O)cc1 (stereo not drawn) -1.2%, CN(C)c1ccc(P(=O)(OCc2ccccc2)C(O)c2ccccc2F)cc1 (stereo not drawn) 0.52%, O=C(Nc1ccc(F)cc1)Nc1nnc(COc2ccccc2F)s1 10.4%, CCOc1cc(S(=O)(=O)NCc2cccs2)ccc1Cl 8.13%, CC(=O)NC1=NC(=O)CS1 2.93%, CN(C1=NC(=O)CS1)c1ccc(O)cc1 9.21%, COc1ccc(S(=O)(=O)N2CCC(N3CCCC3)CC2)cc1 21%, Cc1ccc2oc(=O)n(CCOc3ccccc3C)c2c1 0.34%, O=C(O)c1ccccc1-c1ccc(/C=C2\SC(=O)N(c3ccccc3)C2=O)o1 6.66%, N=C1S/C(=C\c2ccc(-c3ccccc3C(=O)O)o2)C(=O)N1c1ccc2c(c1)OCO2 19.7%, Cc1c(C(=O)O)cccc1-c1ccc(/C=C2/NC(=O)N(c3ccccc3)C2=O)o1 -7.26%, O=C(O)c1ccccc1SC1CC(=O)N(c2ccc3c(c2)OCO3)C1=O (stereo not drawn) -5.78%, COC(=O)c1ccc(Sc2ccccc2NS(=O)(=O)c2ccc(OC)cc2)nc1 7.44%, CC1(c2nnc(-c3cccc(Cl)c3)o2)CC(c2ccccc2F)=NO1 (stereo not drawn) 5.14%, CCn1nc(C)c(/C=N/NC(=O)c2ccoc2C)c1C 1.28%, O=C1CC(/C=C/c2ccccn2)=Nc2ccccc2N1 -8.85%, O=C(O)c1cc(N/N=C/c2cccc3ccccc23)ccc1Cl 11.3%, CC(C)n1cc(/C=N/Nc2ccc(C(=O)O)cc2)c2ccccc21 24.1%, O=C(O)c1cc(N/N=C/c2ccc(-c3ccccc3)cc2)ccc1Cl 5.89%, COc1ccc2ccccc2c1/C=N/Nc1ccc(Cl)c(C(=O)O)c1 17.1%, CC(C)CC1NC(=O)c2cc3ccccc3cc2-n2c1nc1ccc(Cl)cc1c2=O (stereo not drawn) 6.29%, COCCCNC(=S)NC1CC2CCCC(C1)N2Cc1ccco1 (stereo not drawn) 13.1%, COc1ccccc1NS(=O)(=O)c1cc(N)ccc1N1CCCCC1 5.74%, Nc1ccc(N2CCCCC2)c(S(=O)(=O)Nc2ccc(Cl)cc2)c1 3.13%, O=C(Nc1ccc(N2CCCC2)c(S(=O)(=O)Nc2cccc(C(F)(F)F)c2)c1)c1cccs1 7.15%, COc1ccccc1NS(=O)(=O)c1cc(N)ccc1N1CCOCC1 16.4%, O=C(NNC(=O)c1cc2ccccc2cc1O)c1cccs1 3.14%, Cc1cccc(N2CCN(C(=O)C3CCC(=O)N(Cc4ccccc4F)C3)CC2)c1C (stereo not drawn) -9.79%, CCn1cc(/C=C(\NC(=O)c2ccccc2)C(=O)N2CCOCC2)c2ccccc21 9.74%, Nc1no[n+]([O-])c1-c1ccccc1 7.71%, CCCC(=O)Nc1cc(-c2nc3ncccc3o2)ccc1Cl 6.17%, Cc1ccc(-c2nn(CCC(=O)O)cc2/C=C\C(=O)c2ccc(Br)cc2)cc1 -9.64%, NC(=S)N/N=C/c1cn(CCC(=O)O)nc1-c1cccc(Br)c1 12.2%, O=C(O)CCn1cc(/C=C2/NC(=S)N(c3ccccc3)C2=O)c(-c2ccccc2)n1 7.18%, O=C(O)CCn1cc(C(=O)O)c(-c2ccccc2)n1 9.41%, O=C(O)CCn1cc(/C=C2\NC(=S)N(c3ccccc3)C2=O)c(-c2ccc(Br)cc2)n1 0.36%, O=Cc1cn(CCC(=O)O)nc1-c1cccc(Br)c1 -0.73%, Cc1ccc(C2=NN3C(=O)c4ccccc4C3C2)cc1 (stereo not drawn) -20.3%, COCCC(=O)N1CCCC(C(=O)c2ccccc2SC)C1 (stereo not drawn) 1.95%, COc1ccc(-n2nnnc2SCC(=O)Nc2cccc(O)c2)cc1 8.11%, CCOC(=O)C1(Cc2cccc(OC)c2)CCN(Cc2cccc3cnccc23)CC1 -0.92%, O=C(C=Cc1ccco1)N1CCOCC1 8.8%, CN(C)c1ccc(C=C2C=C(c3ccccc3)OC2=O)cc1 -3.66%, Cc1ccc(C=C2C=C(c3ccccc3)OC2=O)cc1 11.5%, NC(=S)Cc1ccccc1Cl 8.51%, O=C(O)c1ccc(O)cc1O 6.35%, OC(CCN1CCCCC1)(c1ccccc1)C1C[C@@H]2C=C[C@H]1C2 (stereo partly drawn) 0.59%, CCN(CC)Cc1c(O)ccc2cc(-c3nc4ccccc4n3C)c(=O)oc12 2.29%, CCc1cc(-c2n[nH]c(C)c2-c2nc3ccccc3n2C)c(O)c(CN2CCN(C)CC2)c1O 1.55%, CCCCn1c(=O)c(CCC(=O)O)nc2ccccc21 -3.87%, CCc1cc2c(=O)c(-c3nc4ccccc4n3C)c(COCC(=O)O)oc2cc1O 3.02%, CCOC(=O)C1CCCN(C(=O)c2ccccc2[N+](=O)[O-])C1 (stereo not drawn) 3.25%, CCCCC/C=C/C1=CC(=O)C[C@H](c2ccc3c(c2)OCO3)C1 5.09%, CN(Cc1ccno1)Cc1cn(Cc2ccccc2)nc1-c1ccc2c(c1)OCO2 9.52%, COc1ccc(CCNC(=O)COC(=O)C2COc3ccccc3O2)cc1 (stereo not drawn) 2.96%, CC(=O)N1CCN(S(=O)(=O)c2cccc(C(=O)NCCc3ccc(Cl)cc3)c2)CC1 5.57%, CCOc1ccc(Oc2ccccc2NC(=O)C2=COCCO2)cc1 -5.82%, OCCCNc1c2ccccc2nc2ccccc12 9.86%, OCCCNCc1cccc2ccccc12 -2.77%, COCCCNC(=O)C[C@H]1C[C@H](C(=O)N(C(C)C)C(C)C)[C@@]2(C)c3[nH]c4ccc(Cl)cc4c3CCN2C1=O 4.5%, Cc1ccc(S(=O)(=O)NNC(=O)CCC(=O)Nc2ccccc2Cl)cc1 7.64%, C(/CCc1ccccc1)=N\n1cnnc1 8.49%, O=C(O)c1ccc2c(c1)C(=O)N(Cc1ccco1)C2=O -0.17%, O=C1C(=Cc2ccco2)C(=O)c2ccccc21 12.3%, Cc1ccc(C(=O)O)cc1-c1ccc(C=C2C(=O)c3ccccc3C2=O)o1 12.9%, Cc1ccc(C=C2C(=O)c3ccccc3C2=O)o1 8.39%, O=C(O)c1ccc2c(c1)C(=O)/C(=C/c1ccccc1)C2=O 31.4%, CCN(CC)c1ccc(C(=O)O)cc1 -7.19%, O=C(CN(Cc1ccccc1)C(=O)c1csnn1)NCc1ccc2c(c1)OCO2 -2.73%, CCOc1ncccc1C(=O)OCCCC(=O)c1ccc(Br)cc1 2.15%, COc1ccc(-n2c(-c3ccc(Cl)cc3Cl)n[nH]c2=S)c(OC)c1 -9.67%, COc1cccc(NC(=S)N(CCc2c(C)[nH]c3ccccc23)Cc2cccs2)c1 6.48%, COc1ccc(C(=O)Nc2ccc(C(=O)Nc3nccs3)cc2)cc1[N+](=O)[O-] 10%, CC1=Nc2cccc3cccc(c23)N1 -4.86%, Fc1ccc(C2=Nc3cccc4cccc(c34)N2)cc1 16.5%, O=C(Nc1ccccc1)NC1(C(=O)N2CCC(O)CC2)CCCCC1 5.54%, OC1CCN(C(=S)Nc2ccc(Oc3ccccc3)cc2)CC1 -10.8%, CCOC(=O)C1CCCN(C(=O)C2CCN(C(=O)Nc3ccccc3)CC2)C1 (stereo not drawn) 4.05%, CCOC(=O)C1CCCN(C(=O)Nc2ccccc2)C1 (stereo not drawn) 0.14%, CCCOCC(O)CCc1n[nH]c(=S)n1-c1ccccc1 (stereo not drawn) -1.65%, Cc1ccc(C(=O)COc2ccc3ccc(=O)oc3c2)cc1 8.86%, Cc1cc(C)n(C(=O)c2ccc(NC(=O)C3COc4ccccc4O3)cc2)n1 (stereo not drawn) -9.3%, CC(C)c1onc(C(=O)N2CCN(Cc3ccccc3)CC2)c1[N+](=O)[O-] -1.76%, Nc1nc(SCc2ccccc2)c2[nH]cnc2n1 5.48%, CNc1ncnc(Sc2nc(N)nc3nc[nH]c23)c1[N+](=O)[O-] -4.52%, COc1ccc(/C=N/Nc2ccc(C(=O)O)cc2)c(OC)c1OC 5.84%, COC(=O)c1ccc(/C=C/C(=O)O)cc1 14.6%, COC(=O)c1ccc2c(c1)C(=O)/C(=C/c1ccc(O)cc1)O2 30.8%, C[N+]1=C(/C=C/Nc2ccccc2Cl)C(C)(C)c2ccccc21 -5.94%, COC(=O)c1ccc(C(=O)OC)c(NC(=O)COC(=O)c2ccc(OC)c(OC)c2OC)c1 -0.19%, COC(=O)c1ccc2nc(C)c(C)nc2c1 2.34%, COC(=O)c1cn(Cc2ccccn2)c(=O)c2ccccc12 1.41%, O=C(Nc1ccc(N2CCN(C(=O)c3ccccc3)CC2)cc1)c1cccnc1 4.32%, CCn1cc(C(=O)OCC(=O)Nc2ccc(C(C)C)cc2)c(=O)c2ccc(C)nc21 3.76%
